Assay results: PubChem BioAssay AID1851 (National Center for Advancing Translational Sciences (NCATS), 2009)
Values joined by “and” are separate entries in the source; they are usually repeats but may differ in a detail not shown here. Identical values can stand only once. About 4,000 (25%) of roughly 16,000 compounds were called active. Another 26% or so got no clear call; they are omitted. The call rests on the fitted dose curve; in most records, active means well fitted curve in the direction sought with a large enough effect; inconclusive means small, poorly fitted or top-dose-only effect, or effect the other way; inactive means no such curve, though single readings can be large or run the other way. Not all results are given here.

Biological target: Cytochrome P450 2C9 (Homo sapiens) (UniProt P11712)
Assay: Cytochrome panel assay with activity outcomes
Conditions: recombinant CYP, pro-luciferin dealkylation, luminescence, p450-cyp2c9; series mostly up to 57.1 µM
On the % scale 0 is the no-effect control and ±100 the full control effect.

Chain of Cytochrome P450 2C9 (Homo sapiens) (P11712 whole entry, looked up): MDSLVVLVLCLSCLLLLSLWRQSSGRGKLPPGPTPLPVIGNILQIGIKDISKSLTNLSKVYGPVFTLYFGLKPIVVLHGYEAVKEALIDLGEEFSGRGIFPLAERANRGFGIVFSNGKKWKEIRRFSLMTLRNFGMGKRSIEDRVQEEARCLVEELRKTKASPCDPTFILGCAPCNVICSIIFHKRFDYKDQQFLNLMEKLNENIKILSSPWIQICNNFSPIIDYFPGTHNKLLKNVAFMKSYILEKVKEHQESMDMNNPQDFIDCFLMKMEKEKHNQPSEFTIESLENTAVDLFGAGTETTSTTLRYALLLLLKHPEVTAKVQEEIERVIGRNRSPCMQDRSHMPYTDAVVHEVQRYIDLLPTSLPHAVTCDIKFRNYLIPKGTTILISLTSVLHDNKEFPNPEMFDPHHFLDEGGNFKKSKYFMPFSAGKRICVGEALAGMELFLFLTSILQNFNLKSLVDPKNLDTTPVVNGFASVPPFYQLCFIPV

activity, negative = inhibition, inactive:
CO[C@H]1C[C@@H]2C[C@H](O)C[C@@H](CC(=O)O[C@@H](/C=C\CC(C)C)C[C@@H]3CC[C@H](C)[C@@H](C1)O3)O2 1.57% [at 11.4 µM], Cc1ccc(SCN2CCCCC2)cc1 (tested in a mixture with another compound) -29.3% [at 11.4 µM], Oc1ccc(Cl)cc1C=Nc1cnc2ccccc2c1 1.22% [at 11.4 µM], CC(C)CO/N=C1/C[C@@H](O)[C@@H](O)[C@@H]2[C@@H]3C(=O)N(Cc4ccc5c(c4)OCO5)C(=O)[C@H]3CC[C@H]12 -12.4% [at 11.4 µM], C=C1C=C(Br)C2(OCCCO2)[C@H]2OC12 (stereo partly drawn) 13.6% [at 11.4 µM], CN1CCN(c2ccnc(-c3cccc(NS(C)(=O)=O)c3)n2)CC1 -3.66% [at 2.29 µM], CON(C)C(=O)c1nnc2c3ccccc3n(S(=O)(=O)c3ccc(C)cc3)c2n1 12.1% [at 11.4 µM] and -11.7% [at 11.4 µM], CCc1cc(Cl)c(OC)c(C(=O)NC[C@@H]2CCCN2CC)c1O 0.663% [at 25.6 µM], Cc1ccc(C(C)C)n1C(=O)OC(C)(C)C 0.745% [at 11.4 µM], O=C(O)/C=C(/C(=O)O)[C@]12CCN3CC4=CCO[C@@H]5CC(=O)N[C@@H]1[C@H]5[C@H]4C[C@H]32 -2.53% [at 11.4 µM], N#Cc1ccccc1-c1ccc2ncnc(N3CCNCC3)c2c1 26.5% [at 2.29 µM], COC(=O)/C=C\CCc1coc(/C=C\CNC(=O)OC)n1 -17.2% [at 11.4 µM], Nc1nc(N)[n+]([O-])c(N)c1NCO 6.07% [at 11.4 µM], CC(C)[C@]1(Cl)CC[C@@H]2[C@]3(C)CCC[C@@](C)(C(=O)O)[C@H]3C[C@H](Cl)[C@@]2(Cl)[C@H]1Cl -25.3% [at 11.4 µM], COc1cccc(-c2cc(NCc3cccnc3)ncn2)c1 -28.7% [at 2.29 µM], O=C(O)[C@@H]1[C@@H](C(=O)O)[C@]23C[C@@]2(C(=O)O)[C@]2(C(=O)O)CCC3=C3CCCC312 14% [at 11.4 µM], CCN1CCCCC(=N/O)/C(=N/O)CCCC1 -7.4% [at 11.4 µM], C=C(Br)CN(C)CC(=C)Br 2.22% [at 11.4 µM], FC(F)(F)c1ccccc1-c1nc(NCCN2CCOCC2)c2ccccc2n1 12.6% [at 2.29 µM], FC(F)(F)c1ccccc1-c1cc(NCc2cccs2)ncn1 -6.83% [at 2.29 µM], O=C(O)CCNc1ccccc1C(=O)O 14.2% [at 11.4 µM]

AC50, active:
Cc1ccc(-c2nnc(N(C)C(=O)c3cccnc3)s2)cc1 1.41 µM, Cc1ccc(SCc2ccc(C(=O)NCc3ccncc3)cc2)cc1 0.0126 µM, COC(=O)[C@@]1(Cc2ccc(F)cc2)[C@H]2c3cc(C(=O)N4CCCC4)n(CCc4c[nH]c5ccc(OC)cc45)c3C[C@H]2CN1C(=O)c1ccccc1 7.94 µM, O=C(c1ccco1)N1CCC2(CCCN(C(c3ccccc3)c3ccccc3)C2)CC1 12.6 µM, Cc1onc(-c2ccccc2)c1C(=O)NCCc1c[nH]c2ccccc12 3.98 µM, COc1ccc(-c2cnnn2-c2ccc(NC(=O)c3ccco3)cc2)cc1OC 2.24 µM, Cc1cc(C(=O)N[C@H](c2ccccc2)[C@@]2(C)C[C@@H]2[C@@H](C)C(=O)Nc2ccc3ccccc3c2)n(C)n1 7.94 µM, Cc1cccc(NC(=O)CSc2nc3ccccc3c3nc(CCc4c(C)n[nH]c4C)nn23)c1 1.26 µM, Cc1cc(-c2ccc(/C=N/n3cnnc3)o2)c([N+](=O)[O-])cc1C 2.51 µM, COC(=O)c1sccc1NC(=O)CSc1ccc(Cl)cc1 15.8 µM, O=c1c(-c2nnc(SCc3ccc(Cl)cc3Cl)o2)cccn1Cc1ccccc1 11.2 µM, C=CCSc1nnc2c(n1)OC(c1c(C)[nH]n(-c3ccccc3)c1=O)Nc1ccccc1-2 (stereo not drawn) 0.447 µM, COc1cccc(Cn2c(=O)cnc3cnc(Nc4cccc(OC)c4)nc32)c1 2 µM, CCOC(=O)C1CCCN(C(=O)CSCc2ccccc2)C1 (stereo not drawn) 10 µM, CCCCCCCCCCCCC/C=C\[C@@H](O)[C@H](CO)NC(C)=O 3.16 µM, O=C1c2cccc3cccc(c23)C(=O)N1CC1CCN(CC(O)COc2ccc3ccccc3c2)CC1 (stereo not drawn) 0.891 µM, CCSc1nc2ccccc2n1C(=O)/C=C\c1ccc(OC)c(OC)c1 1.58 µM, CCc1ccc(NC(=O)CS(=O)CC(=O)NCCCc2ccccc2)cc1 (stereo not drawn) 0.794 µM, O=C(CN1CCc2ccccc21)NC(=O)NCc1ccco1 15.8 µM, O=S(=O)(Nc1ccc2oc(-c3ccccc3)nc2c1)c1ccccc1 0.794 µM, Cc1ccc(C2C(=O)N(C3CCCC3)CC(=O)N2CC2COc3ccccc3O2)cc1 (stereo not drawn) 11.2 µM, COc1cccc(-c2[nH]nc3c2C(c2ccsc2)C(C#N)=C(N)O3)c1 (stereo not drawn) 2.51 µM, Cc1ccc(C(=O)CNc2nc3c(c(=O)[nH]c(=O)n3C)n2Cc2ccccc2)cc1 0.891 µM, CCn1c(SCc2ccc(C(=O)Nc3nccs3)cc2)nnc1-c1ccc(NC(C)=O)cc1 1.78 µM, COc1ccc(NC(=O)CSc2nnc(Cc3cccn3C)n2CCc2ccccc2)c(OC)c1 11.2 µM, COc1ccc2[nH]cc(CCNc3ncncc3-c3ccc(C(=O)N(C)C)cc3)c2c1 0.398 µM, COC(=O)[C@@H]1C[C@H]1[C@@H](NC(=O)Oc1ccc(F)cc1)c1ccccc1 3.98 µM, Cc1cccc(-n2nc([N+](=O)[O-])c(=NCc3cccnc3)n2O)c1 10 µM, COc1cccc(-c2noc(-c3cccnc3)n2)c1 15.8 µM, N[C@H](CCC(=O)N[C@H](CSN=O)C(=O)NCC(=O)O)C(=O)O 5.01 µM, c1cncc(-c2nccc(NCc3cccs3)n2)c1 0.398 µM

AC50, inactive:
CC(=O)NC1(c2ccc(F)cc2)CCN(C(=O)Nc2ccc(F)cc2F)CC1, CN(C)c1ncc2nc(-c3ccc(Cl)cc3)c(=O)n(Cc3ccc(F)cc3)c2n1, C[C@H]1NC(=O)NC1=O, Cn1c(=O)c(-c2ccc(Cl)cc2)nc2cnc(Oc3cccc(Cl)c3)nc21, OC[C@@H]1O[C@@H](n2cnc3c(NC4CCCC4)ncnc32)[C@H](O)[C@H]1O, O=c1cc(-c2ccccc2)[nH]c2nc(Cl)ccc12, CCOc1ccc(NC(=O)c2ccc(Br)o2)c([N+](=O)[O-])c1, O=C1CC[C@H](N2C(=O)c3ccccc3C2=O)C(=O)N1, CC(C)Cn1c(C(C)C)nc([N+](=O)[O-])c1S(=O)(=O)c1ccc(F)cc1, COc1ccc(-n2c(=O)c(-c3cccs3)nc3cnc(Nc4cccc(OC)c4)nc32)cc1, CCOc1cccc(OCCCNCCCOC)c1, O=C(c1cc(C(F)(F)F)cc(C(F)(F)F)c1)N1CCC2(CC1)CN(c1ccccc1)C2, NC(=O)/C(=N\O)c1ccccc1, Cc1cccc(NC(=S)Nc2ccc(Br)cc2)c1, OCCNc1nc2ccccc2[nH]1, Cc1cc2c(s1)CCCCC(=O)N2, CC1=NN(c2ccccc2)C(=O)/C1=C\N1CC(C)OC(C)C1 (stereo not drawn), O=C(O)[C@H]1CCCNC1, O=C(O)CCC(=O)CCC(=O)c1ccccc1, CCOC(=O)Cn1nc(C)n(-c2ccc(C)cc2)c1=O, O=C(CCCN1CCC(O)(c2cccc(C(F)(F)F)c2)CC1)c1ccc(F)cc1, CCOC(=O)CSc1nnc(CNC(=O)c2ccc(OC)cc2)n1C1CCCCC1, CCCCOC(=O)Nc1nc2ccccc2s1, CN1[C@@H](CC(=O)c2ccccc2)CCC[C@@H]1C[C@@H](O)c1ccccc1, Cc1ccc(/C=N\NC(=O)c2cc(OCC(F)(F)F)ccc2OCC(F)(F)F)cc1, COCCn1c(=O)c(-c2cn(C)c3ccccc23)nc2cnc(Oc3cccc(Cl)c3)nc21, COc1cc(/C=C/C(=O)Nc2ccccc2C(F)(F)F)cc(OC)c1OC, c1ccc([C@@H]2CN3CCSC3=N2)cc1, CCOc1ccc(C2=[N+]([O-])C(C)(C)N(O)C2(C)C)cc1, Cn1cc(-c2nc3cnc(N4CCOCC4)nc3n(CCC#N)c2=O)c2ccccc21, COc1nc(C)nc(Cl)c1NC1=NCCN1, CC(=O)Nc1ccc(OC[C@@H](O)CNC(C)C)cc1, NC(N)=NN=Cc1c(Cl)cccc1Cl, CCOC(=O)C1CCCN(C(=O)C2CCN(S(=O)(=O)N3CCC4(CC3)OCCO4)CC2)C1 (stereo not drawn), NCCCNCCCCNCCCN, CCC1(O)c2ccccc2-c2ncccc21 (stereo not drawn)
